# KAT2A inh = inhibitors of human GCN5L2 histone acetyltransferase; hit rate 0.21% among 390,000; Potency, µM (doses to about 58.9 µM), inactives show top-dose activity change, negative = inhibition, actives largely listed as inhibitors; Q92830; GCN5L2 HAT assay, ThioGlo1 CoA-SH fluorescence; also: potency is read from the fitted curve at half-maximal effect; % is scaled to controls: 0 for no effect and ±100 for the full control effect
# Target sequence (Q92830 whole entry, looked up): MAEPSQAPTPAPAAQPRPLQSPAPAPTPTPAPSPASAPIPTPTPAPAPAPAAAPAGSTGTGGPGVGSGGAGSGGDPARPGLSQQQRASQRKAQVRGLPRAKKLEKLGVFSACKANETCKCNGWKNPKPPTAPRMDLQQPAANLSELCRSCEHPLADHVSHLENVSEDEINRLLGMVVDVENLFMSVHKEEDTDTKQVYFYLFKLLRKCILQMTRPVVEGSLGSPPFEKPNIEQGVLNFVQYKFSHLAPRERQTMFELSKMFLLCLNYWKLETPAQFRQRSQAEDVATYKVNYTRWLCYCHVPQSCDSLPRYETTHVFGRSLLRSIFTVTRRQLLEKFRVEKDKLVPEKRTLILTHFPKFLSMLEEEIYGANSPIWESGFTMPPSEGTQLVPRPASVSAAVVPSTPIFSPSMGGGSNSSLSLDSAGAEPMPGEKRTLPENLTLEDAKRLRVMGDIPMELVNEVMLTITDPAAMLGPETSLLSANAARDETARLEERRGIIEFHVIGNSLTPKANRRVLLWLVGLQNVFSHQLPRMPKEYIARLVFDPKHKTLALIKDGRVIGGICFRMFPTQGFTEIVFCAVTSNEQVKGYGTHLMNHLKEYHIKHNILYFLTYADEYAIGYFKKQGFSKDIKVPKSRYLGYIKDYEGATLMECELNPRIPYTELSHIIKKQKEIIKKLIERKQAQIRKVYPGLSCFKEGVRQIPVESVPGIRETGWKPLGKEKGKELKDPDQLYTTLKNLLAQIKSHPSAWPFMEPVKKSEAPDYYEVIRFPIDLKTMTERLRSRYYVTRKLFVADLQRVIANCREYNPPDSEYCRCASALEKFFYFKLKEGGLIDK
#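 Free CoA generated was detected with ThioGlo1 (50uM) fluorescence at Ex340nm/Em540nm, read immediately and after 20 min at room temperature. Enzyme, 20 nM in HEPES pH 7.5 buffer, saw compounds 15 min before adding 75uM H3(1-25) peptide and 70uM acetyl-CoA.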
# VDR inh = vitamin D3 receptor (human) inhibition. VDR-SRC2-3 peptide fluorescence polarization, 2 h. hit rate 0.93% among 400,000. P11473. Potency, µM, inactives show max response, negative = inhibition, hits mostly inhibitors; also: potency is read from the fitted curve at half-maximal effect; % is scaled to controls: 0 for no effect and ±100 for the full control effect
#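 Fluorescence polarization assay measuring small-molecule disruption of VDR binding to the coregulator peptide SRC2-3. Compounds were pin-transferred (23 nl) into the reagent mix and incubated 2 h at room temperature before reading.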
# Rango release inh = inhibition of RanGTP-driven Rango-importin beta dissociation; Biochemical FRET Rango-importin beta, RanGTP-induced dissociation; hit rate 0.071% among 340,000; O95149+P62826; Potency, µM (series often up to 46.1 µM), for inactives: at the highest dose activity change, negative = inhibition; calls by dose curve; also: potency is read from the fitted curve at half-maximal effect; % of control where 0% means no effect; nearly all actives have a fitted effect of over 45% in size
#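 Two FRET readings bracket the reaction: one 5 min after compound meets Rango–importin beta, another 45 min after RanGTP-RCC1 (0.6 uM Ran, 0.2 uM RCC1, 2 mM GTP) is added. Only the second defines inhibition.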
# Rango complex inh = Rango-importin beta binding inhibition; AID 540263; Rango CFP/YFP FRET sensor + importin beta, 45 min; hit rate 0.031% among 340,000; Q14974; Potency, µM (series often up to 92.2 µM), for inactives: at the highest dose inhibition of complex formation; calls by dose curve;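 also: potency is read from the fitted curve at half-maximal effect; 0% = DMSO wells and 100% = buffer wells lacking importin beta; nearly all actives have a fitted effect of over 15% in size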
#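 FRET biosensor (snurportin 1 IBB flanked by EYFP and cerulean), 50 nM, with compound 5 min, then 0.125 microM importin beta in PBS, 1 mM DTT, 0.02% Tween-20, 0.1% BSA. CFP/YFP ratio read after 45 min at room temperature; pre-read flags interference.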
# PI5P4Ka inh = inhibitors of human PI5P4K alpha; P48426; PI5P4Kalpha enzyme, ADP-Glo luminescence, 60 min; hits give low values; max response, %; hit rate 1.2% among 330,000; AID 652105; active = max response of -50% or lower; inconclusive = between -30% and -50%; inactive = -30% or higher; also: value at the top dose of about 77 µM; % is scaled to controls: 0 for no effect and ±100 for the full control effect
#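 Human PI5P4Kalpha with substrate in 0.038 M HEPES pH 7.4, 0.28 mM EGTA, 0.1% CHAPS, 5% DMSO; reaction started with 5 microM ATP (final), 60 min at room temperature. ADP formed read by ADP-Glo luminescence.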
# PLK1 PBD block = blocks phosphopeptide binding to human PLK1 polo-box domain; Plk1 PBD binding of FITC phosphopeptide, fluorescence polarization; Potency, µM, for inactives: max response, negative = inhibition, hits mostly inhibitors; hit rate 2.8% among 360,000; AID 720504; also: potency is read from the fitted curve at half-maximal effect; series mostly up to about 57 µM; % is scaled to controls: 0 for no effect and ±100 for the full control effect; nearly all actives have a fitted effect of over 65% in size
# * = called active by the depositor; ? = inconclusive; nt = no result shown; ! = not confirmed by another sample; [ ] = dose if it differs, or a comment. Only some compounds are listed: those with a hit (about 3.6% of all), similar ones and a draw of the others. Unless noted, calls follow the shape of the dose curve; as a rule, active = well fitted curve in the direction sought with a large enough effect; inconclusive = small, poorly fitted or top-dose-only effect, or another doubt; inactive = no such curve, though single readings can be large; an effect the other way counts as inactive or inconclusive.
SMILES,KAT2A inh,VDR inh,Rango release inh,Rango complex inh,PI5P4Ka inh,PLK1 PBD block
O=C(O)C(Cc1ccccc1)N1C(=O)/C(=C/c2cccs2)SC1=S (stereo unspecified),1%,79µM*,8%,0%,2,?
Cc1ccccc1C1CC(=O)Oc2ccc(O)cc21 (stereo unspecified),4%[88.6 µM],?,nt,nt,nt,nt
COC(=O)CSC1=C(C#N)C(=O)NC(c2ccccc2)S1 (stereo unspecified),35µM*,3%,4%,1%,-56*,?
CC(C(=O)N1CCCCC1)N(C)CC(=O)Nc1ccc(Cl)cc1 (stereo unspecified),-10%,?,16%,1%,-22,12µM*
COc1cc(OC)c(C2CC(=O)N3CN(c4ccccc4)CSC3=C2C#N)cc1OC (stereo unspecified),?,10µM*,?,?,nt,27µM*
Cc1ccc(C)c(-c2ccc(C(=O)O)o2)c1,-10%[135 µM],126µM*,nt,nt,nt,nt
COc1ccc(NC(=O)Cn2c(=O)n(-c3ccc(Cl)cc3)c(=O)c3c(C)c(C(=O)N(C)C)sc32)cc1Cl,-8%,17%,nt,nt,nt,nt
COc1ccc(-n2cc(C(=O)O)c3ccccc3c2=O)cc1,-9%,-9%,-4%,3%,-1,-5%
COc1ccc(-n2c(=O)c3c4c(sc3n(Cc3c(F)cccc3Cl)c2=O)CN(C(C)=O)CC4)cc1OC,-6%,-4%,nt,nt,nt,nt
COc1ccc(-c2cc(C(F)(F)F)n3nc(C(=O)Nc4sc5c(c4C(=O)OC(C)C)CCC(C)C5)cc3n2)cc1 (stereo unspecified),-13%,-23%,nt,nt,nt,nt
O=C(O)[C@H](Cc1ccccc1)N1C(=O)c2c(Cl)c(Cl)c(Cl)c(Cl)c2C1=O,0%,?,22%,-1%,-7,27µM*
Cc1ccccc1OCc1ccc(-c2nc(C#N)c(NCc3cccnc3)o2)o1,-16%,-3%,nt,nt,nt,nt
O=C(Cc1cccs1)Nc1ccc(-c2nc3ccccc3[nH]2)cc1,?,-1%,-10%,1%,-22,30µM*
CC(=O)c1cccc(-c2ccnc3c2CC(C(=O)NCc2ccco2)O3)c1 (stereo unspecified),nt,nt,nt,nt,?,-22%
COc1ccccc1CNCC(=O)Nc1ccc(N(C)C)cc1,3%,-28%,8%,1%,2,27µM*
Cc1cccc(NC(=O)Cn2nc(-c3ccccc3)c3cnc4ccccc4c32)c1,-2%,7%,nt,nt,nt,nt
CCC(=O)Nc1ccc(N2CCOCC2)c(S(=O)(=O)Nc2ccc(Cl)cc2)c1,-24%,?,34%,5%,?,7.5µM*
COc1ccc2c(c1)C(=O)[C@H](OC(=O)Nc1cc(OC)c(OC)c(OC)c1)[C@@H](c1ccc(OC)c(Br)c1)O2,nt,19%,nt,nt,nt,nt
COc1ccccc1-n1ccnc1SCC(=O)NCC1CCCO1 (stereo unspecified),-5%,13%,17%,-9%,-2,2%
Cc1[nH]n(-c2ccccc2)c(=O)c1/C=N/N(c1ccccc1)c1ccccc1,-1%,?,-3%,6%,-7,19µM*
COCCCNC(=O)c1c(NC(=O)Cc2coc3c(C)c(C)ccc23)sc2c1CCCC2,-7%,1%,nt,nt,nt,nt
CCCCN(C)CCNC(=O)c1ccc2c(=O)n(CCc3ccccc3)c(=O)[nH]c2c1,2%,-11%,nt,nt,nt,nt
O=C(O)c1cc([N+](=O)[O-])c(Sc2nc3ccccc3[nH]2)c([N+](=O)[O-])c1,3%,?,17%,3%,-27,21µM*
CCOC(=O)CSc1nnc(-c2ccccc2)o1,1%,4%,-3%,-2%,-8,-7%
COc1ccc(CCn2c(-n3nc(C)cc3C)nc3c2c(=O)[nH]c(=O)n3C)cc1,nt,-23%,22%,1%,?,3µM*
SMILES,KAT2A inh,VDR inh,Rango release inh,Rango complex inh,PI5P4Ka inh,PLK1 PBD block
C/C=C/C=C\C(=O)Nc1cccc(C2=NOC3(C2)C[C@@H](C(N)=O)N(C(=O)c2cc([N+](=O)[O-])cc([N+](=O)[O-])c2C)C3)c1 (stereo partly specified),8%,?,-13%,-1%,-71*,34µM*
CC1CCc2c(sc3[nH]c(=S)n(C)c(=O)c23)C1 (stereo unspecified),-25%,?,3%,3%,-28,11µM*
C=CCn1nnnc1-c1cccc(Cl)c1,0%,-5%,-6%,-1%,5,27µM*
COc1ccc(OC)c(NC(=O)c2cccc3c2C(=O)N(C2CCCCC2)C3)c1,-15%,22µM*!,-20%,-2%,-2,7%
CCOC(=S)N/C(=N\S(=O)(=O)c1ccccc1)c1ccccc1,-3%,-29%,2%,5%,-4,19µM*
COCCNC(=O)C1(C(F)(F)F)C/C(=C\Cc2ccccc2)CCCO1 (stereo unspecified),nt,-1%,nt,nt,nt,nt
CCS(=O)(=O)N1CCCc2cc(C(=O)Nc3cc([N+](=O)[O-])ccc3C)ccc21,-3%,1%,nt,nt,nt,nt
C/C(=N\NC(=S)Nc1c(C)cccc1C)c1ccc(OC(F)F)cc1,-2%,?,-4%,0%,-4,-6%
CCCn1nnnc1NCc1c(Cl)cccc1Cl,-3%,11%,6%,-1%,-2,5%
c1ccc2[nH]c3cc4ncnc4cc3nc2c1,-1%,-13%,?,?,-22,24µM*
CN(C)C(=O)c1ccc(SC(=S)NCc2ccccc2)cc1,nt,nt,nt,nt,?,2.7µM*
CC(=O)/C(C#N)=C1\NC(=O)C(Cc2ccccc2Cl)S1 (stereo unspecified),-2%,-15%,3%,-2%,?,?
Cc1cc(=S)nc(-c2ccccn2)[nH]1,70%,-16%,5%,0%,-8,?
CC1CCc2c(sc(NS(=O)(=O)c3ccccc3)c2C(=O)OC(C)C)C1 (stereo unspecified),-3%,?,-19%,?,-2,17µM*
O=c1c2ccccc2[nH]c(=S)n1Cc1cccnc1,-3%,-19%,-18%,-1%,nt,27µM*
Cc1ccccc1C1=N/C(=C/c2cccs2)C(=O)O1,-9%,-1%,0%,?,4,-13%
Cc1ccc(NC(=O)Cn2c(C)cc(C)c(C#N)c2=O)cc1F,-21%,7%,nt,nt,nt,nt
CCN(CC)S(=O)(=O)c1ccc(OCCNS(C)(=O)=O)cc1,-4%,28µM*,-20%,-1%,?,3µM*
O=C(COc1cccc2ccccc12)Nc1cc(Cl)ccc1C(=O)O,-1%,-30%,24%,-3%,?,21µM*
O=C(O)c1cc(NN=Nc2cccc(S(=O)(=O)O)c2)cc([N+](=O)[O-])c1,-3%,-17%,1%,0%,-55*,-4%
COc1ccc(Cl)cc1NC(=O)c1cc2ccc3ccc(C)[nH]c3c2n1,-4%,13%,nt,nt,nt,nt
CC(C)C(NS(=O)(=O)c1ccc2c(c1)oc(=O)n2C)C(=O)N1CCN(c2cccc(Cl)c2)CC1 (stereo unspecified),-8%,3%,nt,nt,nt,nt
CCOc1ccc(-n2c(C)nc3c(cnn3-c3ccc(Cl)cc3)c2=O)cc1,1%,0%,0%,1%,-4,-1%
O=C(NC(=S)Nc1cccnc1Cl)c1ccco1,-10%,0%,-2%,2%,?,27µM*
O=C1N/C(=N/NC(=O)c2cccc3ccccc23)S/C1=C\c1ccccc1OCc1ccccc1,?,-4%,?,?,-55*,27µM*
COc1cccc(/C=C2\SC(=S)N(C(Cc3ccccc3)C(=O)O)C2=O)c1 (stereo unspecified),-13%,?,-12%,-2%,1,34µM*

# Compound activity as filed in PubChem.
